Screens as filed in PubChem BioAssay.
ASM inhibitor: inhibitors of human secretory acid sphingomyelinase | actives 0.006% (n = 340,000) | P17405 | placental ASM, HMU-PC fluorogenic substrate, 60 min | Potency, µM (highest dose often 57.5 µM), usual class: inhibitors | AID 504937
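qHTS format. ASM enzyme prepared from human placenta hydrolyses the fluorogenic substrate HMU-PC0 (9 uM final) over 60 min at 37 °C after a 10 min compound preincubation.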
p53 reactivation: re-activators of mutant p53; Potency, µM (series often up to 92.2 µM), most hits filed as activators; AID 504706; H1299 p53-A138V BP100-luciferase reporter, luminescence, 24 h; actives 0.063% (n = 320,000); note: nearly all actives have a fitted effect of over 45% in size
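H1299 (p53-null), stable ts p53-A138V + BP100-Luc; 1000 cells/well, Opti-MEM/10% FBS; cpd 4 pt, 1:5; 24 h, 37 deg C, 5% CO2; detection reagent 10 min RT; luminescence.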
KCNH2 3.1 block: blocks the human KCNH2 3.1 channel isoform; U2OS KCNH2 3.1, thallium flux FluxOr; stronger effect = lower value; activity change, % (tested at about 1.8 µM); actives 0.95% (n = 340,000); AID 720553;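 active = maximum activity change below -70%; inconclusive = maximum activity change from -70% to -50%; inactive = maximum activity change above -50%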;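 note: thallium influx rate constant from kinetic fluorescence after stimulation buffer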
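Channel expression came from 3.1 mutant virus (1.77 x 10^8 /mL) applied to suspended U2OS cells for 4 h. Flux was tracked with FluxOr dye plus Red40 quencher, and kinetic rate constants normalized to controls.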
KCNH2 WT inh: KCNH2 (human, wildtype) channel inhibition; U2OS, BacMam KCNH2, thallium flux FluxOr; stronger effect = lower value; activity change, % at 1.84 µM; actives 0.37% (n = 340,000); AID 720551;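 active = maximum activity change below -70%; inconclusive = maximum activity change between -70% and -50%; inactive = maximum activity change above -50%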
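U2OS cells were transduced with wild-type KCNH2 virus (2.03 x 10^8 / mL) for 4 h at room temperature, then cultured overnight at 37 C. Thallium flux was read with FluxOr dye. Rate constants were normalized to DMSO controls.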
uPA generation: cell surface uPA generation inhibition | cell surface uPA generation assay, qHTS | Potency, µM (series often up to 38.3 µM), usual class: inhibitors | actives 0.31% (n = 330,000) | AID 540303; active = well fitted inhibition curve with a large enough effect; inconclusive = small, poorly fitted or top-dose-only effect; inactive = no such curve, though single readings can be large or run the other way; tested in mouse RAW 264.7 cells; note: nearly all actives have a fitted effect of over 55% in size
Mm-Cpn inhibitor: inhibitors of Methanococcus maripaludis chaperonin TRiC (MmCpn); AID 504842; actives 0.031% (n = 330,000); Potency, µM (highest dose often 76.9 µM), hits mostly inhibitors; purified Mm-Cpn ATPase, ADP Transcreener TR-FRET; note: nearly all actives have a fitted effect of over 80% in size
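Reaction buffer contained 30 mM Tris pH 7.4, 100 mM KCl, 5 mM MgCl2 and 1 mM DTT. Mm-CPN (25 nM final) hydrolysed 10 uM ATP over 30 min at 37°C; ADP was read by HTRF.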
Each line names hits and unclear results; the compound was inactive in the other large screens. This is a sample that favours compounds with a hit; in the whole collection about 1.4% have one here. Unless noted, calls come from the whole dose curve; as a rule, active = well fitted curve in the direction sought with a large enough effect; inconclusive = small, poorly fitted or top-dose-only effect, or another doubt; inactive = no such curve, though single readings can be large; an effect the other way counts as inactive or inconclusive.

O=C(NC1CC1)C1=C[C@H](c2ccccc2)C[C@H](OCc2ccc(CO)cc2)O1	KCNH2 3.1 block -181 (no result: Mm-Cpn inhibitor)
Cc1ccc2nc(-c3ccc(NC(=O)COC(=O)c4ccc([N+](=O)[O-])o4)cc3)sc2c1	p53 reactivation 3.16µM
CCc1nnc(NC(=O)CSc2nnc(C)n2CC2CCCO2)s1 (stereo not given)	KCNH2 WT inh -161.0
COC(=O)C(CCCCNC(=O)c1ccc([N+](=O)[O-])cc1)NC(=O)c1ccc([N+](=O)[O-])cc1 (stereo not given)	KCNH2 3.1 block -92.9, KCNH2 WT inh inconclusive
Cc1cc(N/N=C/c2ccc(F)cc2)nc(NCc2ccccc2)n1	KCNH2 3.1 block -100
COc1ccc2c(c1)[C@H]1[C@H](CO2)[C@H](c2ccccc2)[C@]2(C)C(=O)Nc3ccc(Br)cc3C(=O)N12	KCNH2 3.1 block -86
CCOC(=O)c1cc(-c2ccc(N3CCOCC3)cc2)nn1-c1ccc(F)cc1F	ASM inhibitor 28µM
O=C(CCCNC(=O)/C(=C/c1ccc(F)cc1)NC(=O)c1ccccc1)OCc1ccccc1	KCNH2 WT inh -138
CSc1nc2ccc(Br)cc2[nH]1	KCNH2 3.1 block -72
Cc1cc(C(C)(C)C)cc(C)c1C[n+]1ccc2ccccc2c1	uPA generation 4.5µM
Cc1ccc(C)c(NC(=O)CN(C)C(=O)c2ccc(COc3ccccc3)cc2)c1	none (no result: ASM inhibitor, p53 reactivation, uPA generation, Mm-Cpn inhibitor)
Cc1cc2c(c(CO)c1CCO)C(=O)[C@@H](C)[C@@H]2O	none
C[C@H]1CN([C@@H](C)CO)S(=O)(=O)c2ccc(Br)cc2O[C@H]1CN(C)C(=O)CCN1CCCCC1	none (no result: ASM inhibitor, p53 reactivation, uPA generation, Mm-Cpn inhibitor)
Cc1ccccc1OCC(O)Cn1c(=N)n(Cc2ccccc2)c2ccccc21 (stereo not given)	KCNH2 3.1 block inconclusive
CCOC(=O)C1(CCOc2ccccc2)CCN(CC=C(C)C)CC1	none
CCN(CC)S(=O)(=O)c1cccc(C(=O)N[C@H](C(=O)NCc2ccccc2F)C(C)C)c1	none
COc1ccc(NC(=O)c2nc(C)c(C3(C)CC(c4cccnc4)=NO3)s2)cc1 (stereo not given)	uPA generation 1.6µM
Cc1ccc(-n2nc3c(=O)n(C(C)C(=O)NCCCc4ccccc4)nc(C)c3c2C)cc1 (stereo not given)	none
CCN1C(=O)C(=CC=CN(C)c2ccccc2)SC1=S	KCNH2 WT inh -72 (no result: ASM inhibitor, p53 reactivation, uPA generation, Mm-Cpn inhibitor)
Cc1ccc(-n2ncc3c(=O)n(CC(=O)Nc4cccc(Cl)c4)cnc32)cc1C	KCNH2 3.1 block -83
O=C(c1ccc(Cl)cc1)C(CN1CCCC1)c1ccccc1 (stereo not given)	uPA generation 5µM
O=C(c1cnn2c(C(F)F)cc(C3CC3)nc12)N1CCCC1	KCNH2 3.1 block -99 (no result: uPA generation)
S=c1nc(-c2ccccc2)[nH]c2ccccc12	none
CC(C)CNC(=O)CCCc1c[nH]c2ccccc12	KCNH2 WT inh -70
CCOc1ccc(S(=O)(=O)n2c(C)nc3ccccc32)cc1	uPA generation 12.6µM
O=C(c1cccnc1)N1CCN(c2ccc([N+](=O)[O-])cc2Cl)CC1	KCNH2 3.1 block -120
CCOC(=O)N1CCC(=NNC(N)=O)C1	none (no result: ASM inhibitor, p53 reactivation, uPA generation, Mm-Cpn inhibitor)
N#Cc1ccc(OCC(=O)n2cc(C(=O)c3cc(Cl)cc(Cl)c3O)cn2)cc1	none
CN(C)/N=C/C=C1\CCC/C(=C\c2ccc(F)c(F)c2)C1=O	none
COc1cccc(/C=N/Nc2nn3cnnc3c3ccccc23)c1O	none
CCOC(=O)C1CCCN(C(=O)c2ccc3nc(-c4ccccc4)c(-c4ccccc4)nc3c2)C1 (stereo not given)	Mm-Cpn inhibitor 40µM
CCCCCCCN1CCC(=O)N([C@H](CO)Cc2ccccc2)CC1	KCNH2 3.1 block -109, KCNH2 WT inh inconclusive
CCN(c1ccccc1)S(=O)(=O)c1cccc(C(=O)OCC(=O)Nc2ccc(NC(C)=O)cc2)c1	none
CCOC(=O)C1C(=O)CC(=O)C(C(=O)OCC)C1c1ccc(O)cc1 (stereo not given)	none (no result: ASM inhibitor, p53 reactivation, uPA generation, Mm-Cpn inhibitor)
COc1cccc(CC2(CO)CCCN(Cc3ccc(C)s3)C2)c1 (stereo not given)	none
